High-throughput results: PubChem BioAssay, National Center for Advancing Translational Sciences (NCATS)
Vaccinia Venus – qHTS for Stage-Specific Inhibitors of Vaccinia Orthopoxvirus: Venus Reporter Primary qHTS | Vaccinia virus Venus reporter expression, fluorescence | 0.46% of 330,000 active | Potency, µM (highest dose often 36.5 µM), most hits filed as inhibitors; calls by dose curve; tested in A549 cells; note: nearly all actives have a fitted effect of over 30% in size
FMDV antiviral – High Throughput Screening for Foot and Mouth Disease Virus Antivirals; FMDV antiviral cell-based qHTS; Potency, µM (doses to about 57.9 µM), most hits filed as inhibitors; 1.2% of 410,000 active; calls by dose curve; tested in HEK293T cells; note: read-out not given here; nearly all actives have a fitted effect of over 45% in size
HCMV antiviral – qHTS Assay for inhibitors of the human cytomegalovirus (HCMV); AID 1259415, 2018; 4.5% of 410,000 active; HFF cells, HCMV-luciferase reporter, 72 h; stronger effect = lower value; activity change, negative = inhibition, % at 57.5 µM; in the data active = activity change below about -60%; inconclusive = no clear call, values can overlap the other calls; inactive = above about -39%
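Two compound doses tested in HFFs infected with HCMV-luciferase, MOI 1 PFU/cell, 72 h at 37C. Lysate luminescence read with OneGlo; data normalized against buffer-only and 10uM Salinomycin inhibitor controls.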
Lassa entry inh – qHTS for Inhibitors of binding or entry into cells for Lassa Virus. Lassa virus pseudotype entry inhibition, cell reporter. Potency, µM (series often up to 37.9 µM), actives largely listed as inhibitors. AID 540256, 2011. 1.2% of 300,000 active; calls by dose curve; tested in HEK293 cells; note: nearly all actives have a fitted effect of over 50% in size
MARV entry inh – qHTS for inhibitors of binding or entry into cells for Marburg Virus. Marburg virus pseudotyped entry inhibition, cell reporter. Potency, µM (top dose mostly 37.8 µM), usual class: inhibitors. 1.8% of 300,000 active; calls by dose curve; tested in HEK293 cells
Vaccinia mCherry – qHTS for Stage-Specific Inhibitors of Vaccinia Orthopoxvirus: mCherry Reporter Primary qHTS. 0.63% of 310,000 active. Potency, µM (titrated, usually from 36.5 µM), most hits filed as inhibitors. Vaccinia virus mCherry reporter infection, fluorescence. AID 720579, 2013; calls by dose curve; tested in A549 cells; note: nearly all actives have a fitted effect of over 35% in size
Each line names hits and unclear results; the compound was inactive in the other large screens. Shown are actives, neighbours in structure and some others; about 6.5% of the full set was active somewhere.

Cc1ccc2oc(/N=C(\N)NC(=O)C(C)(C)C)nc2c1	FMDV antiviral 35µM, HCMV antiviral -90, Lassa entry inh inconclusive, MARV entry inh inconclusive
CN(C)c1ccc(/C=C/c2sc3ccccc3[n+]2CCCCI)cc1	none (no result: FMDV antiviral, HCMV antiviral, Lassa entry inh, MARV entry inh)
CC(C)CCNC(=O)C(C)N(Cc1ccc(F)cc1)C(=O)c1ccc(CN2CCOCC2)o1 (configuration not stated)	none
CC1CCN(S(=O)(=O)c2ccc3nc(Nc4cccc(C(F)(F)F)c4)ccc3c2)CC1	HCMV antiviral -100 (no result: MARV entry inh)
N#CC1CCCc2c1[nH]c1ccc([N+](=O)[O-])cc21 (configuration not stated)	Lassa entry inh inconclusive, MARV entry inh 10µM
O=C(O)c1cccnc1SCc1ccccc1	none (no result: Vaccinia Venus, Vaccinia mCherry)
COc1ccc(Nc2ncnc3scc(-c4ccc(F)cc4)c23)cc1	FMDV antiviral inconclusive (no result: MARV entry inh)
CCC(C(=O)NCCc1ccc(SC)cc1)n1nc(C)c2c(C)n(-c3ccc(C)cc3)nc2c1=O (configuration not stated)	Vaccinia Venus inconclusive, FMDV antiviral inconclusive, HCMV antiviral -79.6, Lassa entry inh inconclusive (no result: MARV entry inh)
C=CC[C@@H]1C=C[C@H](ON=C(C)CCN2CCCCc3nc(C)c(C)cc32)[C@H](CO)O1	none (no result: Vaccinia Venus, FMDV antiviral, HCMV antiviral, Lassa entry inh, Vaccinia mCherry)
Cn1cc(CCNC(=O)N2CCOC2=O)c2ccccc21	none (no result: Vaccinia Venus, FMDV antiviral, Lassa entry inh, MARV entry inh, Vaccinia mCherry)
O=c1c2c3c(sc2n(Cc2ccc(F)cc2Cl)c(=O)n1-c1ccc(Cl)cc1)CCC3	none
O=c1c(S(=O)(=O)c2ccccc2)cn(Cc2cccc(F)c2)c2cc(N3CCOCC3)c(F)cc12	HCMV antiviral -71, Lassa entry inh inconclusive (no result: MARV entry inh)
CCC(C)c1ccc(NC(=S)NC2CCN(Cc3ccccc3)CC2)cc1 (configuration not stated)	Vaccinia Venus 10µM, FMDV antiviral inconclusive, HCMV antiviral -98.3, Lassa entry inh inconclusive, MARV entry inh 11.2µM, Vaccinia mCherry inconclusive
O=C(Cc1ccccc1)N/N=C/c1ccc([N+](=O)[O-])s1	Vaccinia Venus inconclusive, FMDV antiviral inconclusive, Lassa entry inh inconclusive, MARV entry inh inconclusive (no result: Vaccinia mCherry)
O=C(NCCN1Cc2ccccc2OC(c2ccccc2F)C1)c1ccco1 (configuration not stated)	none (no result: HCMV antiviral, Lassa entry inh, MARV entry inh)
CCOc1ccc2nc(NC(=O)C(NS(=O)(=O)c3cccc4nsnc34)C(C)C)sc2c1 (configuration not stated)	Vaccinia Venus inconclusive, Vaccinia mCherry 7.9µM (no result: Lassa entry inh)
CN1C(=O)C(n2ccc3ccccc32)c2cc(Cl)ccc21 (configuration not stated)	none (no result: Vaccinia Venus, FMDV antiviral, Lassa entry inh, MARV entry inh, Vaccinia mCherry)
c1csc(CNc2nc(-c3cccs3)nc3ccccc23)c1	HCMV antiviral -61.0
CC[n+]1c(/C=C/C=C/N(C(C)=O)c2ccccc2)sc2cc(OC)ccc21	FMDV antiviral inconclusive, HCMV antiviral -66, Lassa entry inh inconclusive, MARV entry inh inconclusive
COc1cccc(-n2nnc3c(=O)n(Cc4ccc(C)cc4)cnc32)c1	Lassa entry inh 4.11µM, MARV entry inh inconclusive (no result: Vaccinia Venus, Vaccinia mCherry)
O=c1c2ccccc2nc(/C=C/c2cc(Br)ccc2O)n1CCO	FMDV antiviral inconclusive, HCMV antiviral -98.2 (no result: Vaccinia Venus, Lassa entry inh, MARV entry inh, Vaccinia mCherry)
CN(C)c1ccc(C(=O)N/N=C/c2cc(Br)cc(Br)c2O)cc1	HCMV antiviral -90, Lassa entry inh inconclusive, MARV entry inh inconclusive
Cc1nc(NCc2cnn(C)c2)sc1-c1ccn(-c2cccc(F)c2)n1	none (no result: HCMV antiviral, Lassa entry inh, MARV entry inh)
COc1cc(/C=C/C(=O)c2ccc(NS(=O)(=O)c3ccc(C)cc3)cc2)cc(OC)c1O	HCMV antiviral -101.0, Lassa entry inh inconclusive, MARV entry inh inconclusive, Vaccinia mCherry inconclusive
Cc1ccc(NC(=O)Cc2ccc(Cl)c(Cl)c2)cc1S(=O)(=O)N(C)C	FMDV antiviral 22.4µM, HCMV antiviral -60.8, Lassa entry inh 12.6µM, MARV entry inh inconclusive
O=C(NN=Cc1ccc2c(c1)OCO2)NN=Cc1ccc2c(c1)OCO2	Lassa entry inh inconclusive, MARV entry inh inconclusive
Cc1ccc(NCc2cccn2-c2nnc(N3CCC(C(=O)NCc4ccc(OC(C)C)cc4)CC3)s2)cc1	Vaccinia Venus inconclusive, FMDV antiviral inconclusive, HCMV antiviral -80, MARV entry inh inconclusive, Vaccinia mCherry inconclusive (no result: Lassa entry inh)
COc1ccc(CNC(=O)Cc2nn(C)c(=O)c3ccccc23)cc1	Vaccinia Venus inconclusive, FMDV antiviral 15.8µM, HCMV antiviral inconclusive, MARV entry inh inconclusive (no result: Vaccinia mCherry)
CC(C)(C)c1ccc(C(=O)Nc2onc3c2CCCC3)cc1	HCMV antiviral -74.7, Lassa entry inh inconclusive, MARV entry inh inconclusive
NC(=S)NN=C1CCC(C2CCCCC2)CC1 (configuration not stated)	HCMV antiviral -79.5, MARV entry inh inconclusive
COc1ccc(NC(=O)C(C)n2c(C)c3cnn(-c4ccccc4)c(=O)c3c2C)cc1Cl (configuration not stated)	MARV entry inh inconclusive
Cc1c(C(=O)N2CCCCC2c2cccnc2)sc2ncnc(NCc3cccs3)c12 (configuration not stated)	none (no result: HCMV antiviral, Lassa entry inh, MARV entry inh)
CC(C)C(=O)N1CCN(c2ccccc2NC(=O)c2ccc(Br)o2)CC1	FMDV antiviral inconclusive, MARV entry inh inconclusive
CCCC(=O)NC(c1ccccc1Cl)c1c(O)ccc2ccccc12 (configuration not stated)	FMDV antiviral inconclusive, Lassa entry inh inconclusive, Vaccinia mCherry inconclusive
CC1=C(C(=O)Nc2ccc(C)cc2C)C(c2cc(Br)ccc2F)n2ncc(C(=O)Nc3ccc(C)cc3)c2N1 (configuration not stated)	Vaccinia Venus inconclusive, HCMV antiviral inconclusive (no result: MARV entry inh)
COc1cc2c(c(OC)c1OC)-c1ccc(OC)c(=O)cc1C(NC(=O)c1ccccc1)CC2 (configuration not stated)	Vaccinia Venus inconclusive, HCMV antiviral -75, Lassa entry inh inconclusive, MARV entry inh inconclusive, Vaccinia mCherry inconclusive
COc1ccccc1NC(=O)C(=O)N/N=C/c1ccc([N+](=O)[O-])s1	none (no result: Vaccinia Venus, Lassa entry inh, MARV entry inh, Vaccinia mCherry)
C=CCc1cccc(/C=N/NC(=O)CCC(=O)Nc2ccc(F)cc2)c1O	Vaccinia Venus inconclusive, HCMV antiviral -84, Lassa entry inh inconclusive, MARV entry inh 13µM, Vaccinia mCherry inconclusive
CCC(C(=O)NCCc1ccc(Cl)cc1)n1ccc2cc(S(=O)(=O)N3CCCCC3)ccc21 (configuration not stated)	none (no result: MARV entry inh)
Cn1c(=O)cc(OCCCC(=O)Nc2ccc(F)cc2)c2ccccc21	none
COc1ccc2[nH]cc(CCNc3ncncc3-c3ccccc3OC)c2c1	none (no result: Vaccinia Venus, HCMV antiviral, Lassa entry inh, MARV entry inh, Vaccinia mCherry)
CCC[n+]1c2ccccc2cc2ccccc21	FMDV antiviral inconclusive, HCMV antiviral -70, Lassa entry inh inconclusive, MARV entry inh inconclusive, Vaccinia mCherry inconclusive
C[N+]1(CC(=O)c2ccc(I)cc2)CCCc2ccccc21 (configuration not stated)	none (no result: FMDV antiviral, HCMV antiviral, Lassa entry inh, MARV entry inh)
Cc1nc(NCCc2ccc(S(N)(=O)=O)cc2)c2c(C)c(C)sc2n1	Vaccinia Venus inconclusive, FMDV antiviral 22µM, HCMV antiviral -88, Lassa entry inh inconclusive, MARV entry inh inconclusive, Vaccinia mCherry inconclusive
COc1ccc(N2CCN(c3ncnc4scc(-c5ccc(C)cc5)c34)CC2)cc1	FMDV antiviral inconclusive, HCMV antiviral -64, Lassa entry inh 10µM, MARV entry inh inconclusive
